This passage reports outcome and Potency results from PubChem BioAssay (Tox21).

Assay [1] in a line: qHTS assay to identify small molecule antagonists of the androgen receptor (AR) signaling pathway using the MDA cell line in the presence of 0.5 nM R1881 - cell viability counter screen (AID 1259242). Also: nearly all actives have a fitted effect of over 45% in size. The gist of the method: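 qHTS format. MDA-kb2 (MMTV-luc, AR/GR responsive) + cpd + 0.5 nM R1881 final, 16 hr 37C/0% CO2 → CellTiter-Fluor 30 min → fluorescence intensity.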
For assay [2], the target named is Androgen receptor (Homo sapiens) (UniProt P10275). Put plainly: qHTS assay to identify small molecule antagonists of the androgen receptor (AR) signaling pathway using the MDA cell line in the presence of 0.5 nM R1881 (AID 1259243). Also: nearly all actives have a fitted effect of over 50% in size. Also: potency is read from the fitted curve at half-maximal effect. The gist of the method:
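Antagonist mode quantitative HTS in MDA-kb2 MMTV-luciferase cells, agonist R1881 at 0.5 nM final, 16 hr exposure at 37C and 0% CO2, luminescent detection.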

For assay [3], the target named is Estrogen receptor (Homo sapiens) (UniProt P03372). Put plainly: qHTS assay to identify small molecule antagonists of the estrogen receptor alpha (ER-alpha) signaling pathway using the BG1 cell line in the presence of 0.1 nM 17-beta-estradiol (AID 1259244). Also: nearly all actives have a fitted effect of over 50% in size. The gist of the method:
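Reporter is a stably transfected luciferase under four estrogen responsive elements in VM7Luc4E2 cells expressing native full-length ER-alpha; inhibition of 0.1 nM (final) 17beta-estradiol-driven signal over 22 h is read by luminescence.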

Assay [4] can be described thus: qHTS assay to identify small molecule HDAC inhibitors (AID 1259364).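 Also: wild-type HCT-116 cells with endogenous class I/II HDAC activity; top concentration of the series differs between compounds; nearly all actives have a fitted effect of over 45% in size.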 In a few lines: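 Quantitative high-throughput format: overnight-seeded HCT-116 cells got compounds for 2 hr at 37C; HDAC-Glo I/II reagent added, 30 min RT, luminescence measured.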
A short description of assay [5]: qHTS assay to identify small molecule HDAC inhibitors - cell viability counter screen (AID 1259365). Also: series mostly up to about 92 µM; nearly all actives have a fitted effect of over 50% in size. The gist of the method: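 Cytotoxicity was gauged in wild-type HCT-116 cells after a brief 2hr treatment with DMSO-dissolved compounds at 37C and 5% CO2, using CellTiter-Glo luminescence developed for 30min at room temperature.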
A short description of assay [6]: qHTS assay to identify small molecule agonists of the sonic hedgehog signaling (Shh) pathway - cell viability counter screen (AID 1259366). Also: nearly all actives have a fitted effect of over 50% in size. The gist of the method: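 Stable Gli1-Luc NIH/3T3 clone, 2,000 cells/well. Compound exposure 24hr at 37C. Read-out: CellTiter-Fluor fluorescence.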
Assay [7] in a line: qHTS assay to identify small molecule antagonists of the sonic hedgehog signaling (Shh) pathway - cell viability counter screen (AID 1259367). Also: nearly all actives have a fitted effect of over 55% in size. Also: potency is read from the fitted curve at half-maximal effect. The gist of the method:
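Conditioned medium drove Shh signaling in 3T3 Gli1-Luc cells exposed to compounds at 37C and 5% CO2. Viability was determined from CellTiter-Fluor fluorescence, with reagent incubated 1 hr after 23 hr of treatment.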

Assay [8] in a line: qHTS assay to identify small molecule agonists of the sonic hedgehog signaling (Shh) pathway (AID 1259368; calls by dose curve;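 also: NIH/3T3-derived 3T3Gli1-Luc cells carrying a stable Gli1-driven firefly luciferase reporter; series mostly up to about 92 µM; nearly all actives have a fitted effect of over 15% in size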). In a few lines: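 Quantitative high-throughput format using a Gli1-driven firefly luciferase reporter line derived from NIH/3T3 cells. After a 24 hr compound treatment at 37 C and 5% CO2, luminescence reported Gli1 response element activity.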
The nature of assay [9]: qHTS assay to identify small molecule antagonists of the sonic hedgehog signaling (Shh) pathway (AID 1259369; calls by dose curve; also: nearly all actives have a fitted effect of over 45% in size). In a few lines: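 Stable Gli1-Luc reporter NIH/3T3 clone; quantitative HTS in stimulated mode with conditioned medium. Luminescence measured after 24hr compound treatment at 37 C.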
Assay [10] deals with Estrogen receptor beta (Homo sapiens) (UniProt Q92731). Put plainly: qHTS assay to identify small molecule agonists of the estrogen receptor beta (ER-beta) signaling pathway (AID 1259377; active = well fitted activation curve with a large enough effect in the signal ratio in the repeat runs, not every such curve was filed as active; the % refers to the signal ratio). The gist of the method:
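Measured by fluorescence intensity from a B/G FRET beta-lactamase substrate (2 h, room temperature) in ER-beta-UAS-bla HEK293T cells treated with DMSO-dissolved compounds for 16 hr at 37C and 5% CO2.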

A short description of assay [11]: qHTS assay to identify small molecule agonists of the androgen receptor (AR) signaling pathway in the presence of an antagonist - cell viability counter screen (AID 1259379).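 Also: MDA-kb2 human breast cancer cells carrying an MMTV luciferase reporter; series mostly up to about 92 µM; nearly all actives have a fitted effect of over 25% in size.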 The gist of the method: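 Nilutamide-containing (3.0uM final) MDA-kb2 cultures, 3,000 cells/well, were treated with compounds across 15 concentrations. After 16 hr at 37C with no CO2, cell viability was determined by CellTiter-Fluor fluorescence in the luciferase assay wells.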

Assay [12] in a line: qHTS assay to identify small molecule agonists of the estrogen receptor beta (ER-beta) signaling pathway - cell viability counter screen (AID 1259380). Also: nearly all actives have a fitted effect of over 30% in size. In a few lines:
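Steps: plate ER-beta-UAS-bla HEK293T cells, rest 6 hr; add compounds in DMSO; incubate 16 hr at 37C, 5% CO2; add FRET substrate 2 hr; add CellTiter-Glo, wait 30 min at room temperature; read luminescence.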

The target of assay [13] is Androgen receptor (Homo sapiens) (UniProt P10275). Briefly: qHTS assay to identify small molecule agonists of the androgen receptor (AR) signaling pathway in the presence of an antagonist (AID 1259381; calls by dose curve; also: nearly all actives have a fitted effect of over 15% in size). The gist of the method:
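Reporter-gene luminescence from MDA-kb2 cells exposed 16hr at 37C (0% CO2) to 15-point compound titrations with 3.0uM final nilutamide as AR antagonist.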

Assay [14] can be described thus: qHTS assay to identify small molecule antagonists of the estrogen receptor beta (ER-beta) signaling pathway - cell viability counter screen (AID 1259382). Also: series mostly up to about 92 µM; nearly all actives have a fitted effect of over 55% in size. In a few lines: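 Viability is scored by CellTiter-Glo luminescence (30 min, room temperature) in ER-beta-UAS-bla HEK293T wells already read for reporter fluorescence. Compound exposure lasts 16 hr at 37C alongside 1nM 17-beta-estradiol in charcoal-stripped serum medium.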

Assay [15] deals with Estrogen receptor (Homo sapiens) (UniProt P03372). Briefly: qHTS assay to identify small molecule agonists of the estrogen receptor alpha (ER-alpha) signaling pathway in the presence of an antagonist (AID 1259383; calls by dose curve; also: top concentration of the series differs between compounds; nearly all actives have a fitted effect of over 15% in size). The gist of the method:
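Readout was ERE-driven luciferase luminescence in VM7Luc4E2 cells, which express full-length ER-alpha endogenously. Compounds were tested at 15 concentrations for 22hr alongside 10.0nM ICI-182,780 (final concentration).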

The nature of assay [16]: qHTS assay to identify small molecule agonists or antagonists of the thyroid stimulating hormone receptor (TSHR) signaling pathway - wild type cell line counter screen (AID 1259384; calls by dose curve). The gist of the method: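 Wild-type HEK293 cells were plated 18 h at 37 C/5% CO2, pin-dosed with compound plus Ro20-1724 medium, held 30 min at room temperature, then given cAMP-d2 and anti-cAMP-cryptate; fluorescence was read after 1 h. Fifteen concentrations, triplicate.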

Assay [17] deals with Thyrotropin receptor (Homo sapiens) (UniProt P16473). Put plainly: qHTS assay to identify small molecule antagonists of the thyroid stimulating hormone receptor (TSHR) signaling pathway (AID 1259385; calls by dose curve; also: nearly all actives have a fitted effect of over 20% in size). In a few lines:
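TSHR-HEK293 cells were plated and held 18 h at 37C/5% CO2, then given compound plus Ro20-1724 and stimulated with TSH at 1.5 ng/mL final. After 30 min at room temperature, cAMP was detected with cAMP-d2/anti-cAMP-cryptate (1 h) by fluorescence.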

The nature of assay [18]: qHTS assay to identify small molecule agonists of the estrogen receptor alpha (ER-alpha) signaling pathway in the presence of an antagonist - cell viability counter screen (AID 1259386).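 Also: series mostly up to about 92 µM; cells exposed to compounds for 22 h at 37 °C before the viability read; nearly all actives have a fitted effect of over 30% in size.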 The gist of the method:
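In this counter screen, compound effects on VM7Luc4E2 viability were tested in the presence of the antagonist ICI-182,780 at 10.0nM final. Compounds were dosed at 15 concentrations, exposure lasted 22hr, and the CellTiter-Fluor signal was read.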

Assay [19] is described as follows: qHTS assay to identify small molecule phospholipidosis (PLD) inducers (AID 1259344; active = well fitted curve in the direction sought with a large enough effect; an effect the other way counts as inactive or inconclusive). In a few lines: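 After 4 h attachment on collagen I, HepG2 cells were dosed with compound alongside LipidTOX Red, kept 24 h at 37 C, fixed, and imaged for lamellar phospholipid pits.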
Assay [20] addresses Estrogen receptor beta (Homo sapiens) (UniProt Q92731). Put plainly: qHTS assay to identify small molecule antagonists of the estrogen receptor beta (ER-beta) signaling pathway (AID 1259378; active = well fitted inhibition curve with a large enough effect in the signal ratio in the repeat runs, not every such curve was filed as active; the % refers to the signal ratio). The gist of the method:
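ER-beta-UAS-bla HEK293T (GripTite) cells in 2% charcoal-stripped FBS medium were preincubated 6 hr at 37C, dosed with compound, then stimulated with 1 nM E2 (final) for 16 hr; beta-lactamase reporter read by B/G FRET fluorescence after 2 hr substrate loading.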

Unmarked numbers belong to inactive results. Records with an inconclusive call do not appear. The source made the active and inactive calls. Unless noted, calls follow the shape of the dose curve; as a rule, active = well fitted curve in the direction sought with a large enough effect in the repeat runs; inconclusive = weak or mixed curves; inactive = no such curve, though single readings can be large; an effect the other way counts as inactive or inconclusive.

Chain of Estrogen receptor beta (Homo sapiens) (Q92731 whole entry, looked up): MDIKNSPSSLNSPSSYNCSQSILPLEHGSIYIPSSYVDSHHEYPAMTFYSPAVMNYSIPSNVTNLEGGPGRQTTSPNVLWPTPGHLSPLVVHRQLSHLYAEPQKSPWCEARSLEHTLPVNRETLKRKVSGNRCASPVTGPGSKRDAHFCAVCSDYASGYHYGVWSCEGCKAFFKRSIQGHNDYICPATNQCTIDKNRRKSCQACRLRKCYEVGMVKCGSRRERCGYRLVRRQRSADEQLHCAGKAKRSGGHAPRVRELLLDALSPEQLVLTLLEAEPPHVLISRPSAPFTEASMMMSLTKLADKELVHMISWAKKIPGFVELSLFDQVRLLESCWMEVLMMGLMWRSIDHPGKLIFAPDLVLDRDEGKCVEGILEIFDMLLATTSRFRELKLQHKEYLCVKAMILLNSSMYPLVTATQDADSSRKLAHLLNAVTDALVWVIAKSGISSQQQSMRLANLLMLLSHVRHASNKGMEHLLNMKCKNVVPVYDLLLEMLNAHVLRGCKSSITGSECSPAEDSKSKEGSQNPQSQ
Chain of Androgen receptor (Homo sapiens) (P10275 whole entry, looked up): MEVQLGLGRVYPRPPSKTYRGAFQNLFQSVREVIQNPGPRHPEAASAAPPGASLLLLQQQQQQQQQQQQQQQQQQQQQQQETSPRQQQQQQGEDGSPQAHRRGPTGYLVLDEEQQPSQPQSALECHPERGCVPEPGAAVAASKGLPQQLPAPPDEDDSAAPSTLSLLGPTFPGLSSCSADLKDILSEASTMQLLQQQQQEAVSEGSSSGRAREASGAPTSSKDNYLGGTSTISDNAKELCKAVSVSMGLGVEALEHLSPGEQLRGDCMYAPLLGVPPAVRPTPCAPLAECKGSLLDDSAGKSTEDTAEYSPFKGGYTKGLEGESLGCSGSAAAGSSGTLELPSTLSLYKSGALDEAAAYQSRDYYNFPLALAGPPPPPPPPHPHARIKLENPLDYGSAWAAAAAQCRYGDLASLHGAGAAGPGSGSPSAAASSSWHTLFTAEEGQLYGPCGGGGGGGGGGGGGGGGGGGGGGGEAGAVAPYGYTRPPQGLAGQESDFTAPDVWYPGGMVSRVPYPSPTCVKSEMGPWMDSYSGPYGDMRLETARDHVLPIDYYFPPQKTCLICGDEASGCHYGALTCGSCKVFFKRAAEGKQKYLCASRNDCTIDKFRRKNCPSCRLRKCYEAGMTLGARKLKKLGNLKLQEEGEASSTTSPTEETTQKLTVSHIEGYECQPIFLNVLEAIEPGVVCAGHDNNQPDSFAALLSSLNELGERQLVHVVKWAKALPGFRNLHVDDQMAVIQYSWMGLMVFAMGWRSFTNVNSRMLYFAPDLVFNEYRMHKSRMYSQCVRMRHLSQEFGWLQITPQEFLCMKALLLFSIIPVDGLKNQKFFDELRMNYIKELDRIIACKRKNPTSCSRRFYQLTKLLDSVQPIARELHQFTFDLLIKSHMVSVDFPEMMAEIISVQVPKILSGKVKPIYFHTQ
Chain of Estrogen receptor (Homo sapiens) (P03372 whole entry, looked up): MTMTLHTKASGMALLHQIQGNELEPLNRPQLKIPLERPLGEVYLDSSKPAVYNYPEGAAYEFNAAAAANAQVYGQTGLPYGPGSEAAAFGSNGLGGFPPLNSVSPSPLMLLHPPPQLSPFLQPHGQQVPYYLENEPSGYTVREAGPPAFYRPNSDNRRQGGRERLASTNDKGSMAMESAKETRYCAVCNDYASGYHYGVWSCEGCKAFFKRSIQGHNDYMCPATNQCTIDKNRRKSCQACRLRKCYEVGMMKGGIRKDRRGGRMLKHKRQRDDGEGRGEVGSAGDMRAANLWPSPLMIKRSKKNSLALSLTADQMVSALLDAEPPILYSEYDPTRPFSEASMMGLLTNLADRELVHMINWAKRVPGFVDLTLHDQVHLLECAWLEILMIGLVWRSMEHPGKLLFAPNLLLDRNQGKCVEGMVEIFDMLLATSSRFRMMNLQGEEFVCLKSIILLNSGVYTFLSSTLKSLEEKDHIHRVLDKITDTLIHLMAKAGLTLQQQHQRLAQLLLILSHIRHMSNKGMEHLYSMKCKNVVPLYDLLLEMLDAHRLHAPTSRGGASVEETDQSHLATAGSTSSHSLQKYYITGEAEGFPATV
Chain of Thyrotropin receptor (Homo sapiens) (P16473 whole entry, looked up): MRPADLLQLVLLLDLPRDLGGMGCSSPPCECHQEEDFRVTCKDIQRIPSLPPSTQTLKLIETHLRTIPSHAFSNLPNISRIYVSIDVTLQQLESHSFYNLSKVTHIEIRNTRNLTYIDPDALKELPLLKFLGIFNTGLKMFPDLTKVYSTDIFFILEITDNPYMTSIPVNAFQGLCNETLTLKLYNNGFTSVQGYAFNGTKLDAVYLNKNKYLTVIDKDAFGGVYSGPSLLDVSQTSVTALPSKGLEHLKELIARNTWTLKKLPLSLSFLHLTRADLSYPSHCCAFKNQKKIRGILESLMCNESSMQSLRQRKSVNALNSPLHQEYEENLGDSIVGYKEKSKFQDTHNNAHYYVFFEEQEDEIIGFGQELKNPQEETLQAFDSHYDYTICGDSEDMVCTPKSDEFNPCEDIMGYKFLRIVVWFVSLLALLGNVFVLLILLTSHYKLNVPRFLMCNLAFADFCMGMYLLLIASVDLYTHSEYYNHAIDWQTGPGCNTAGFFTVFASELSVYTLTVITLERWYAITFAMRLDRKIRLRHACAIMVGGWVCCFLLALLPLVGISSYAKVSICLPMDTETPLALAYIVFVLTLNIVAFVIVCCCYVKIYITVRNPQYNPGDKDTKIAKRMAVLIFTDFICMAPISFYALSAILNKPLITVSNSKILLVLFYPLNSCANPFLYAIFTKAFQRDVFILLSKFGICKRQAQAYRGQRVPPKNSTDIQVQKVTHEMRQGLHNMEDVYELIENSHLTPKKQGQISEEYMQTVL

Turning to `C[C@]12CC[C@H]3[C@@H](CCC4=CC(=O)CC[C@@]43C)[C@@H]1CC[C@@H]2C(=O)O`, the outcome in [1], in [5], in assay [8] and in assay [10] was inactive. For the same molecule, the Potency result in assay [2], in assay [3], in assay [4], in assay [6], in assay [7] and in assay [9] was “inactive” in each case. For the same molecule, the Potency result in assay [11], in assay [12], in assay [13], in [14], in assay [15] and in assay [16] was “inactive” each time. The Potency result in [17] and in assay [18] was “inactive” in each case.
Turning to `COC(=O)C(c1ccccc1)C1CCCCN1` (configuration not stated), the outcome in [1], in assay [19], in assay [5], in assay [8] and in assay [10] was inactive. In addition, the Potency result in assay [2], in assay [3], in assay [4], in assay [6], in assay [7] and in [9] was “inactive” each time. In addition, the Potency entry in assay [20], in assay [11], in assay [12], in [13], in [14] and in assay [15] was “inactive” each time. The Potency result in assay [16], in [17] and in assay [18] was “inactive” throughout.
For `O=C1OC(CCN2CCCCC2)OC1(c1ccccc1)c1ccccc1` (configuration not stated), the outcome in assay [1], in assay [5], in assay [8] and in assay [10] was inactive. The Potency entry in [2], in assay [3], in assay [7], in assay [20], in [11] and in assay [12] was “inactive” each time. The Potency entry in assay [13], in assay [14], in assay [15], in assay [16], in assay [17] and in assay [18] was “inactive” throughout.
As for `O=CNC(N1CCN(C(NC=O)C(Cl)(Cl)Cl)CC1)C(Cl)(Cl)Cl` (configuration not stated), the result in assay [1], in [5], in assay [8] and in [10] was inactive. The Potency in assay [2] was 30.6 µM (active). The Potency result in assay [3], in assay [4], in [6], in assay [9], in assay [20] and in assay [11] was “inactive” in each case. Also, the Potency entry in assay [12], in [13], in assay [14], in assay [15], in assay [16] and in assay [17] was “inactive” throughout. Also, the Potency entry in assay [18] was “inactive”.
For `CNC(=O)Oc1c(C(C)(C)C)cc(C)cc1C(C)(C)C`, the outcome in assay [1], in assay [5], in assay [8] and in assay [10] was inactive. Moreover, the Potency entry in assay [2], in assay [4], in assay [6], in assay [7], in assay [9] and in assay [20] was “inactive” each time. In addition, the Potency result in [11], in assay [12], in assay [13], in assay [14], in assay [16] and in assay [17] was “inactive” in each case. For the same molecule, in assay [18], the Potency result is “inactive”.
Take `CC(C)CC#N`: the outcome in assay [1], in [5], in assay [8] and in assay [10] was inactive. Further, the Potency entry in [2], in assay [3], in assay [4], in assay [9], in [11] and in [12] was “inactive” each time. Besides, the Potency entry in assay [13], in [14], in assay [15], in assay [16], in [17] and in assay [18] was “inactive” each time. The Potency in [7] is 27.9 µM (active).
With `Cc1ncc(CNC(=O)N(CCCl)N=O)c(N)n1`, the result in [1], in assay [19], in assay [5] and in [8] was inactive. The Potency result in assay [3], in [4], in [6], in assay [7], in assay [9] and in assay [11] was “inactive” in each case. Further, the Potency result in assay [12], in [14], in assay [15], in assay [16], in assay [17] and in assay [18] was “inactive” in each case.
